Rows were chosen to be rich in hits. Some 9.3% of all compounds tested hit in one or more screens of this group.
NPC1 promoter act – activates the NPC1 promoter; Huh7 NPC1 promoter luciferase reporter, 24 h; Potency, µM (series often up to 9.22 µM), inactives show top-dose activation, hits mostly activators; actives 2.4% (n = 320,000); AID 485313; note: % of control where 0% means no effect; nearly all actives have a fitted effect of over 60% in size
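Cells: Huh7 expressing luciferase under the NPC1 promoter, 1500/well. Seeded 2 h, compound added, incubated 24 h at 37 °C. Luciferase reagent, 10 min ambient, then luminescence.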
Rab9 prom act – Rab9 promoter activation; AID 485297; Potency, µM (top dose mostly 9.22 µM), for inactives: at the top dose activation, negative = inhibition, most hits filed as activators; actives 2.8% (n = 320,000); Huh7 Rab9 promoter-luciferase reporter, luminescence, 24 h; note: % of control where 0% means no effect; nearly all actives have a fitted effect of over 60% in size
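Steps: seed 1500 Huh7 Rab9-luc cells per well, rest 2 h at 37 °C; add compound in DMSO; incubate 24 h; add luciferase reagent, 10 min ambient; read luminescence.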
FLuc counter – inhibits or activates purified firefly luciferase, miR-21 counter-screen. purified FLuc, Km substrates, luminescence inhibition. Potency, µM (series often up to 57.5 µM), without a hit: top-dose activity change, negative = inhibition, hits mostly inhibitors. actives 6.9% (n = 360,000);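 note: plate controls were vehicle for no effect and reference inhibitor for full effect; nearly all actives have a fitted effect of over 55% in size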
Target sequence (P08659 whole entry, looked up): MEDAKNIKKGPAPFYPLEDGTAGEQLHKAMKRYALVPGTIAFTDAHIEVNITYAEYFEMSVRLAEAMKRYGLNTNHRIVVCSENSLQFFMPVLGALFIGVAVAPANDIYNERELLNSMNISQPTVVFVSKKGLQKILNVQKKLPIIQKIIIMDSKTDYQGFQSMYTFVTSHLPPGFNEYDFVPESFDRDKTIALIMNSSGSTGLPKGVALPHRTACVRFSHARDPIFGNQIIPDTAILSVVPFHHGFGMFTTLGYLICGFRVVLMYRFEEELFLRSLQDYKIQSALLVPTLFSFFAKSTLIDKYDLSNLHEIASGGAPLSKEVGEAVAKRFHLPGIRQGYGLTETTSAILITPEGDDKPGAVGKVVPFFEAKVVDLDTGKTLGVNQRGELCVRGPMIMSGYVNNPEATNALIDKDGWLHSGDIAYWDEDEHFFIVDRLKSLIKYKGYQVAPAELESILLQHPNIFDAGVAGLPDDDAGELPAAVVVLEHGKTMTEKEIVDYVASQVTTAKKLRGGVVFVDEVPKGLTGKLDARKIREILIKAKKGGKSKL
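Biochemical qHTS of compounds, final roughly 60 µM downward over six points, against 10 nM purified firefly luciferase using Km concentrations of substrates (10 uM D-luciferin, 10 uM ATP) in Tris acetate pH 7.5 buffer; luminescence output.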
ELG1 DNA repair – ELG1-dependent DNA repair inhibition | HEK293T ELG1-luciferase reporter, luminescence, 16 h; DNA damage induced by 5-fluorouridine | actives 2.3% (n = 330,000) | Potency, µM (highest dose often 46.1 µM), without a hit: top-dose activity change, negative = inhibition, actives largely listed as inhibitors | AID 504467; note: % is set by controls: 0 for no effect and ±100 for the full control effect; nearly all actives have a fitted effect of over 55% in size
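Reporter activity after DNA damage by 5-fluorouridine is monitored. Compound-treated cells incubate 16 hr at 37 °C, then ONE-Glo is added for 30 min before luminescence reading.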
SMN2 splice enh – SMN2 splice variant enhancement. HEK293 SMN2-luciferase splicing reporter, luminescence, 30-36 h. Potency, µM (top dose mostly 46.1 µM), without a hit: at the highest dose activity change, positive = activation, hits mostly activators. actives 2.8% (n = 210,000). AID 1458; note: % of control where 0% means no effect; nearly all actives have a fitted effect of over 55% in size
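HEK293 cells carry an SMN2 […]–luciferase reporter in which exon 7 inclusion puts luciferase in frame. Cells were plated 10-12 h before compound addition, then incubated 30-36 h at 37C. ONE-Glo luminescence was read; sodium butyrate at 4.5 mM final served as control.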
ELG1 genotoxic – inducers of genotoxicity in HEK293T ELG1-luciferase cells | AID 504466 | HEK293T ELG1-luciferase reporter, luminescence, 16 h | actives 1.3% (n = 330,000) | Potency, µM (titrated, usually from 46 µM), for the others: at the top dose activity change, positive = activation, usual class: activators; note: % of control where 0% means no effect; nearly all actives have a fitted effect of over 60% in size
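16 hr compound incubation (37 °C, 5% CO2) of HEK293T cells carrying luciferase-tagged ELG1; luciferase then measured by ONE-Glo luminescence after 30 min at RT.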
* hit, by the source's call; ? = inconclusive; / = no result given; [ ] = another dose, or the depositor's remark. Calls come from the whole dose curve; as a rule, active = well fitted curve in the direction sought with a large enough effect; inconclusive = small, poorly fitted or top-dose-only effect, or another doubt; inactive = no such curve, though single readings can be large; an effect the other way counts as inactive or inconclusive. Potency is the fitted concentration of half-maximal effect.

SMILES | NPC1 promoter act | Rab9 prom act | FLuc counter | ELG1 DNA repair | SMN2 splice enh | ELG1 genotoxic
CCOc1ccccc1N1CC(c2nc3ccccc3n2CCCOc2ccc(OC)cc2)CC1=O (stereo not given) | / | / | 13µM* | / | ? | /
O=C(N/C(=C/C=C/c1ccccc1)C(=O)N1CCCCC1)c1ccc([N+](=O)[O-])cc1 | -4% | -3% | 2% | 23µM* | 29% | -5%
Cc1ccc(OCc2ccc(C(=O)N3CCCC3)o2)c([N+](=O)[O-])c1 | 20% | 18% | ? | ? | / | 15%
CCOC(=O)c1[nH]c(C)c(C(=O)OCc2ccccc2F)c1C | -31% | -25% | 2% | ? | / | -9%
COc1ccc(-c2cn3cc(C)ccc3n2)cc1Br | 0.89µM* | 1.3µM* | 0.48µM* | ? | 2.2µM* | ?
O=C1COc2ccc(C(=O)COC(=O)c3sc4ccccc4c3Cl)cc2N1 | -9% | -6% | 1% | 7% | -8% | 8%
Cc1ccc(NC(=O)N2CCCC2C(=O)NCC2CCCCC2)cc1 (stereo not given) | -2% | 1% | 2% | 9% | / | 0%
C/C(=N\Nc1ccc([N+](=O)[O-])cc1[N+](=O)[O-])c1ccc(-n2nncc2C(C)(C)C)cc1 | 0% | -13% | -2% | 10µM* | -24% | -3%
COc1ccc(S(=O)(=O)Cc2ccc(C(=O)N3CCN(c4cc(Cl)ccc4C)CC3)o2)cc1 | 1% | -3% | 1% | ? | 1% | -12%
Cc1cc(C)cc(NC(=O)Nc2ccc(-n3ccc(C(F)(F)F)n3)cc2)c1 | ? | 2% | -11% | ? | / | -10%
Oc1ccc(-c2cn3ccccc3n2)cc1 | 2.2µM* | 2.8µM* | 5.4µM* | ? | / | ?
COc1ccc2[nH]cc(CCNc3nc(-c4ccc(C(=O)N(C)C)cc4)nc4ccccc34)c2c1 | / | / | / | / | 11µM* | /
COc1ccc(CCC(=O)Nc2cccc(Cl)c2)cc1 | -7% | 2% | ? | 6% | 25% | -1%
CCCn1c(-c2ccc(OC)cc2)nc2nc3ccccc3nc21 | 0% | -1% | ? | -16% | / | -6%
COc1ccc(NC(=O)[C@@H]2CCCN2C(=O)c2cccs2)cc1S(=O)(=O)N1CCCCC1 | 0% | -4% | 1% | 12% | / | 2%
CCOc1ccc(Nc2nc(Cc3nnc(SCC(=O)c4ccc(C)c(C)c4)o3)cs2)cc1 | 8% | -2% | -16% | 23µM* | -53% | -17%
Cc1ccc(N=C2NC(=O)/C(=C\c3cccs3)S2)cc1C | 13% | 23% | ? | ? | 3.5µM* | 14%
CN1CCCC1CCNc1ccc2c(=O)c3ccccc3oc2c1 (stereo not given) | ? | ? | 11µM* | ? | / | ?
CC1(C)CC(=O)c2sc(NC(=O)c3ccc4ncsc4c3)nc2C1 | ? | ? | 1.9µM* | ? | 11µM* | ?
Cc1ccc(-c2nc3cc(N)ccc3o2)c(C)c1 | ? | 0.56µM* | 0.67µM* | ? | ? | 2.6µM*
O=C(c1ccc(S(=O)(=O)N2CCCC2)cc1)N1CCCCCC1 | 9% | -7% | 5% | 0% | / | -4%
Cc1cccc(-c2noc(-c3ccc(Cl)cc3[N+](=O)[O-])n2)c1 | 0.71µM* | 2.5µM* | 1.5µM* | ? | ? | ?
COc1ccc(Cl)cc1C(=O)OCC(=O)NC(=O)c1cccn1C | 0% | 8% | 3% | -5% | -19% | 4%
C(=N\c1nc2ccccc2n1Cc1ccccc1)/c1cccs1 | 1% | 4% | 13µM* | ? | -14% | -11%
COc1ccc2nc(NC(=O)c3ccoc3C)sc2c1 | 0.63µM* | 0.45µM* | 1.2µM* | ? | 2µM* | ?
SMILES | NPC1 promoter act | Rab9 prom act | FLuc counter | ELG1 DNA repair | SMN2 splice enh | ELG1 genotoxic
O=C(N[C@@H](Cc1c[nH]c2ccccc12)C(=O)O)c1ccc(Cl)cc1 | -1% | 12% | 17µM* | 14% | 6% | -4%
CN1CCN(C(=O)c2cccc(COc3cc(Cl)ccc3Cl)c2)CC1 | 3.2µM* | 1.1µM* | ? | ? | 10µM* | ?
Cc1cc(C)c(S(=O)(=O)N2CCCOC2CNC(=O)C(=O)NCc2ccccn2)c(C)c1 (stereo not given) | 3% | 1% | -1% | -1% | 11% | 5%
COc1ccc(C(=O)NC2CC2)cc1OC1CCN(Cc2ccc(F)cc2)CC1 | -1% | -5% | 1% | 2% | / | -2%
CC(C)CN1CCN(C(=O)CCc2nnc(Cc3c[nH]c4ccccc34)o2)[C@@H](C)C1=O | -4% | -1% | -6% | ? | / | 12%
O=C(c1cc(-c2ccccc2O)on1)N1CCCCC1 | / | / | 8.5µM* | / | 20µM* | /
Nn1c(SCc2ccccc2)nc2c(cnn2-c2ccccc2)c1=O | ? | 3.2µM* | 11µM* | ? | 13µM* | ?
COn1c(-c2ccc(Cl)cc2)nc2ccc(Cl)cc21 | 30% | ? | 9.5µM* | ? | 13% | 10%
CCOC(=O)c1c(N)n(-c2cccc(OC)c2)c2nc3ccccc3nc12 | / | / | -6% | / | / | /
NC(=S)N/N=C/c1ccc(-c2cccc([N+](=O)[O-])c2)o1 | 4% | 3% | ? | -25% | -12% | -11%
CC(=O)Nc1ccc(C(=O)NNC(=O)c2ccc(Cl)cc2)cc1 | -1% | -4% | -3% | 25% | / | -2%
CCOC(=O)c1oc2cc(O)c(CC)cc2c(=O)c1-c1ccc2c(c1)OCCO2 | -1% | -2% | ? | -28% | -4% | -1%
C/C(=N\Nc1nccnc1Cl)c1ccc(Cl)c(Cl)c1 | 18% | 18% | 21µM* | 0% | / | 7%
COc1ccc(NC(=O)CN2CCN(CC(=O)Nc3ccccc3Cl)CC2)cc1Cl | -5% | -1% | -2% | ? | -17% | -13%
Cc1ccc(N(C(=O)Cn2nnc(-c3ccc(C)o3)n2)C(C(=O)NC2CCCC2)c2ccco2)cc1 (stereo not given) | 2% | -6% | 0% | -6% | 28µM* | 4%
Nc1c(-c2ccccc2)cnn1-c1ccc(C(=O)O)cc1 | ? | 0.32µM* | 1.7µM* | ? | 3.2µM* | ?

Source: PubChem BioAssay
